Bioassay records as filed in PubChem.
Only some compounds are listed: those with a hit (about 9.6% of all), similar ones and a draw of the others.
Autophagy mod: autophagy modulation, high-content screen; MEF GFP-LC3 puncta imaging; test concentration mostly 10 µM; calls only at 10 µM (by protocol); actives 0.98% (n = 190,000); AID 463193;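 active = percentage of spot-positive cells more than 3 SD above its plate mean, without a fluorescence outlier flag or 80% toxicity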;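 also: spot-positive cell cutoff set from DMSO-treated cells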
Insulin prom up: MIN6 insulin promoter up-regulation. actives 0.3% (n = 190,000). MIN6 insulin promoter-GFP reporter, high-content imaging; stronger effect = higher value. AID 1625. z-score at 5 µM;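 active = z-score above 3 at 5 µM with at least 500 cells counted in the well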
PTEN del growth: PTEN-deleted cell growth suppression; HCT116 PTEN-null viability, CellTiter-Glo, 60 h; stronger effect = lower value; viability, % at 10 µM; actives 1.2% (n = 140,000);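 active = viability at or below a set limit, 4 SD under the median of all tested compounds, cut at about 3.7% in these data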;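 also: PTEN knockout HCT116 line with beta catenin targeted HCT116 as companion control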
bCat KO growth: beta-catenin-lacking colon tumor cell growth suppression; actives 1.5% (n = 140,000); viability, % at 10 µM; HCT116 beta-catenin knockout viability, CellTiter-Glo, 60 h; stronger effect = lower value;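 active = viability at or under a set limit, the compound median less 4 SD, cut at about 6% in these data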;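 also: 0% = Hyamine 1622 control at 20 µM and 100% = untreated cell control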
L major viab: reduces viability of Leishmania major promastigotes | resazurin fluorescence viability | inhibition, % at 10 µM | actives 9% (n = 200,000) | AID 1063; in the data active = inhibition above about 50%;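 also: promastigotes grown with compound for 44 hours at 28 °C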
Insulin prom inh: TRM-6 insulin promoter activity inhibition; TRM-6 cells (human fetal islet line), insulin promoter-eGFP reporter, imaging; reporter expression induced with tamoxifen; inhibition, % at 2 µM; actives 0.9% (n = 130,000); AID 1273;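 active = inhibition above the mean plus 3 SD, with well images judged a real hit on visual review, cut at about 60% in these data, passing the limit was not always enough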
* marks the source's active call; other numbers are inactive results.

For Clc1cnc(N/N=C/c2cccs2)c(Cl)c1 the results were Autophagy mod inactive, Insulin prom up -0.76, PTEN del growth 82.7, bCat KO growth 85.6, L major viab -1.0 and Insulin prom inh 60.0.
Cc1cc(N)c(-n2cc3c(=O)n(C)c(=O)n(C)c3c2)cc1C was read as Autophagy mod inactive, Insulin prom up -0.45, PTEN del growth 73.0, bCat KO growth 69.6, L major viab 62.3* and Insulin prom inh 64.3.
Screening CC(=O)Nc1ccc(Nc2ncnc3c2cnn3-c2ccc(C)cc2C)cc1 returned Autophagy mod inactive, Insulin prom up -0.04, PTEN del growth 103.8, bCat KO growth 87.5 and L major viab 68.0*.
COc1ccc(C(=O)NNC(=O)CN2CCC(n3nnc4cc(F)ccc43)CC2)cc1 was read as Autophagy mod inactive, Insulin prom up -0.3, PTEN del growth 99.9, bCat KO growth 83.1, L major viab 50.3* and Insulin prom inh -10.8.
`Cc1ccc(C2(c3noc(CN4CCC(c5ccncc5)CC4)n3)CCCC2)cc1` gave Autophagy mod inactive, L major viab 50.9* and Insulin prom inh 0.0.
Screening Cc1cc2c(=O)n(CC(=O)NCC(=O)N3CCN(Cc4ccccc4)CC3)cnc2s1 returned Autophagy mod inactive, Insulin prom up 0.75, PTEN del growth 106.1, bCat KO growth 95.5, L major viab -1.6 and Insulin prom inh 31.2.
Screening OCC1(Cc2ccc(Cl)cc2)CCN(CCCc2ccccc2)CC1 returned Autophagy mod inactive, L major viab 94.5* and Insulin prom inh -34.8.
`Cc1cc2cc(C)c3nnc(SCC(=O)Nc4ccc(S(=O)(=O)N5CCCCC5)cc4)n3c2cc1C` gave Autophagy mod inactive, Insulin prom up -0.52, PTEN del growth 16.5, bCat KO growth 36.5, L major viab 55.9* and Insulin prom inh -5.3.
For Cc1ccc(-c2nnc3c(C(F)(F)F)nc4ccccc4n23)cc1 the results were Autophagy mod inactive, Insulin prom up 0.24, PTEN del growth 7.9, bCat KO growth 4.7*, L major viab 4.2 and Insulin prom inh -3.6.
For CCN(CC)S(=O)(=O)c1ccc2[nH]cc(C(=O)NCCC3=CCCCC3)c(=O)c2c1 the results were Autophagy mod inactive, Insulin prom up -6.41, PTEN del growth 21.0, bCat KO growth 16.6, L major viab 81.2* and Insulin prom inh 7.1.
For CC(=O)c1ccc(Nc2cc(C)nc3ccc(C)cc23)cc1 the results were Autophagy mod inactive, Insulin prom up -0.17 and L major viab 83.5*.
For CC(C)Cc1cc(C(=O)N2N=C(C(F)F)CC2(O)C(F)F)c2ccccc2n1 (centres undefined) the results were Autophagy mod inactive, Insulin prom up -0.32, PTEN del growth 88.3, bCat KO growth 91.3, L major viab 11.4 and Insulin prom inh 69.2.
Screening CCC(=O)N/N=C/c1ccc(OS(=O)(=O)c2ccccc2)cc1 returned Autophagy mod inactive, Insulin prom up 1.42, PTEN del growth 96.0, bCat KO growth 93.5, L major viab 57.5* and Insulin prom inh -13.9.
`CC(=O)Oc1ccc(N(C(C)=O)S(=O)(=O)c2cccs2)c2ccccc12` gave Autophagy mod inactive, PTEN del growth 77.8, bCat KO growth 70.0, L major viab 99.7* and Insulin prom inh 9.9.
Screening COc1cccc(CNc2ccccc2O)c1OCc1ccccc1F returned Autophagy mod inactive, Insulin prom up -0.21 and L major viab 61.8*.
O=C(Nc1ccc2c(c1)OCCO2)C1CCN(c2ncccn2)CC1 was read as Autophagy mod inactive, Insulin prom up -0.33, L major viab -0.9 and Insulin prom inh -13.3.
CNC1(c2nnnn2-c2ccccc2C)CCOC(C)(C)C1 (centres undefined) was read as Insulin prom up 0.1.
For COc1cccc(OCCn2ccnc2)c1 the results were Autophagy mod inactive, Insulin prom up -0.19, PTEN del growth 98.5, bCat KO growth 87.6, L major viab -1.9 and Insulin prom inh -252.4.
For C=CCc1c(C)nc(SCc2nc3ccccc3c(=O)[nH]2)[nH]c1=O the results were Autophagy mod inactive, Insulin prom up 0.49, PTEN del growth 106.5, bCat KO growth 93.9, L major viab -10.3 and Insulin prom inh 16.7.
CCOC(=O)c1ccc(NC(=O)CSCCC(=O)O)cc1 was read as Autophagy mod inactive, Insulin prom up -0.01, L major viab -2.3 and Insulin prom inh -20.0.
